Screening data from PubChem BioAssay.
esBAF inh – Bmi1 luciferase reporter increase in mESCs, primary screen, esBAF inhibitor project, mouse ES cells, Bmi1 luciferase knock-in, single point; 24 h; 100% = twice the neutral-well signal; reporter increase, % at 12.5 µM; actives 2% (n = 350,000); AID 602393, 2012; in the data active means activation above about 40%; inconclusive means no clear call, values can overlap the other calls;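 further: 0% = median of the plate's neutral control wells and 100% = double that signal; a rise in the Bmi1 reporter signal indicates esBAF inhibition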
Statin myotox sup – suppressors of statin myotoxicity in C2C12 myotubes, primary screen, cell-based, single point, plate reader. C2C12 myotubes + simvastatin, ATP luminescence, 48 h; scaled: DMSO 0, geranylgeraniol control 100. rescue of ATP level, % at 7.49 µM. actives 0.78% (n = 330,000). AID 602340, 2012;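 active means mean ATP rescue above about 67%, or every replicate alone reaching that limit, limit read from the data, passing the limit was not always enough; inconclusive means no clear call, values can overlap the other calls; inactive means mean under the limit and some replicate under it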;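 further: myotubes were challenged with 10 µM simvastatin during compound exposure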
MITF TRPM1 HTS – activators of MITF-driven TRPM1 promoter reporter, primary screen, cell-based, SK-MEL-5, luciferase, single point. SK-MEL-5 TRPM1-promoter luciferase, 24 h; % of positive control, neutral wells = 0. activation, % at 12.5 µM. actives 0.75% (n = 300,000);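 active means mean activation of at least 80% with every replicate also reaching 80%; inconclusive means mean reaches 80% but some replicate falls short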;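 further: 0% = neutral control wells and 100% = parthenolide positive control wells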
MITF TRPM1 inh – inhibitors of MITF-dependent TRPM1 promoter reporter, primary screen, cell-based, SK-MEL-5, single point, luciferase | actives 0.83% (n = 330,000) | inhibition, % at 12.5 µM | SK-MEL-5 TRPM1 promoter luciferase, 24 h;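 active means mean inhibition across replicates of 60% or more, whatever share of single replicates reaches that level; inconclusive means some that reach 60%, reason not given; inactive means mean inhibition across replicates below 60%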
EBV LMP1 NFkB – EBV LMP1-driven NF-kappaB luciferase reporter inhibitors, primary screen, cell-based, luminescence, single point; LMP1-induced NF-kappaB luciferase reporter cells; inhibition, % at 12.5 µM; actives 0.69% (n = 350,000); AID 504558, 2011; in the data active means inhibition above about 41%; inconclusive means no clear call, values can overlap the other calls;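 further: 0% = neutral control wells and 100% = reference inhibitor control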
Wnt bcat act – Wnt/beta-catenin pathway activators, primary screen, cell-based, plate reader, single point; actives 1.2% (n = 300,000); Wnt/beta-catenin reporter cell assay, activator; activation, % at 9.35 µM; in the data active means activation above about 30%, passing the limit was not always enough; inconclusive means no clear call, values can overlap the other calls;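 further: 0% = neutral control wells and 100% = positive control wells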
Numbers without * were called inactive; u = inconclusive; x = not tested or not shown. In the library only some 4% were active in any assay of this set; here they are far more common.

SMILES | esBAF inh | Statin myotox sup | MITF TRPM1 HTS | MITF TRPM1 inh | EBV LMP1 NFkB | Wnt bcat act
CC(C)NC(=O)Nc1ccc2c(c1)C(=O)N(C)[C@@H]1CC[C@H](CC(=O)NCc3ccc(F)cc3)O[C@@H]1CO2 | 2 | 2 | x | x | x | x
O=C(NN1C(=O)C2C3c4ccccc4C(c4ccccc43)[C@@H]2C1=O)c1ccccc1 (stereo partly specified) | x | x | -7 | 9 | -1 | 30*
CCN(CC)S(=O)(=O)c1cccc(-c2nnc(SCC(=O)NCCC3=CCCCC3)n2N)c1 | -4 | 124* | 5 | -3 | 3 | x
CCCC(=O)Nc1ccc(C#Cc2ccccc2)cc1 | 54* | -4 | 96* | -93 | -10 | 38*
COc1cc(C(=O)OCn2nnc3ccccc3c2=O)cc(OC)c1OC | 11 | 0 | -5 | 6 | 4 | -1
C(=NOCCc1ccccc1)c1ccncc1 | 49* | 0 | 91* | -100 | -24 | 0
O=C(Nc1cccnc1)c1ccc([N+](=O)[O-])s1 | 0 | 17 | -77 | 75* | -4 | -1
O=C(Cn1c2ccccc2c(=O)c2ccccc21)N/N=C/c1ccc(N2CCCC2)c([N+](=O)[O-])c1 | x | x | -88 | 89* | 14 | x
COc1ccc(NC(=O)CSc2nnc(-c3ccccc3)n2Cc2ccco2)c(OC)c1 | 4 | 14 | -10 | 11 | -7 | -3
CCCC(=O)N/N=C1\CS(=O)(=O)N(C)c2ccsc21 | -1 | -2 | 5 | -1 | -11 | -1
CCN(c1ccccc1)S(=O)(=O)c1ccc(Cl)c(NC(=O)COC(=O)c2ccc(Cl)c(N)c2)c1 | x | x | -15 | 18 | -4 | 0
N#CCSc1nc2ccccc2c(=O)n1CC1CCCC1 | 0 | 2 | 3 | -3 | 3 | -1
CCOCCCNC(=O)C(c1ccc(Cl)cc1)N1CCC2(CC1)OCCO2 (stereo unspecified) | -16 | -2 | 4 | -1 | -12 | 60*
COc1ccccc1N(CN1CCCC1=O)C(=O)c1c(F)cccc1F | -2 | 11 | x | 8 | 0 | x
COc1cc(SC)ccc1C(=O)Nc1ccon1 | 51* | 2 | x | -56 | 8 | 21
COc1ccc(C=NCCCN2CCOCC2)cc1 | 6 | 88* | 1 | -1 | -6 | x
C(=NOCCc1ccccc1)c1ccccn1 | 95* | -12 | 46 | -43 | -31 | 7
COc1ccccc1N=Nc1ccc(O)c2ncccc12 | 64* | -24 | 1 | 1 | 32 | 16
C[C@@H]1CN([C@@H](C)CO)C(=O)c2cccc(NC(=O)c3ccncc3)c2O[C@@H]1CN(C)S(=O)(=O)c1ccc(Cl)cc1 | 2 | 73* | x | x | x | x
COc1ccc2nc(N3CCCC(C(=O)NCCc4ccc(OC)c(OC)c4)C3)sc2c1 (stereo unspecified) | 53* | 17 | 37 | -30 | -18 | 3
CC(C)CC1C(=O)N(Cc2cn(CCC3OCCO3)nn2)CCS(=O)(=O)N1Cc1ccc(-c2ccc(F)cc2)cc1 (stereo unspecified) | 4 | -26 | x | x | 8 | -2
CC1=CC(=C2N=C(c3ccccc3)OC2=O)C=C(C)O1 | 64* | -11 | x | -21 | -9 | x
Clc1ccc(CSc2cc3c(nn2)-c2ccccc2CC3)cc1 | 52* | -26 | 45 | -41 | -27 | x
C=CCNC(=O)COc1coc(CN2CCN(C(=O)c3ccco3)CC2)cc1=O | 6 | -1 | -6 | 8 | -3 | 0
CN1CCC(=NNC(=O)CN(c2ccc(Oc3ccccc3)cc2)S(C)(=O)=O)CC1 | 2 | 110* | 24 | -17 | 7 | -4
SMILES | esBAF inh | Statin myotox sup | MITF TRPM1 HTS | MITF TRPM1 inh | EBV LMP1 NFkB | Wnt bcat act
COc1cccc(CNC(=O)C[C@H]2CC[C@@H](NS(=O)(=O)c3ccccc3OC)[C@H](CO)O2)c1 | -2 | 2 | x | x | x | x
COc1ccccc1C(c1nnnn1Cc1ccccc1)N1CCN(C2CCCC2)CC1 (stereo unspecified) | -3 | -6 | 1 | -2 | 2 | -4
Cc1[nH]nc(-c2cccnc2)c1N=NN(C)C | x | x | -74 | 72* | 11 | -1
CC(=O)N/N=C\c1ccccc1OC/C=C/c1ccccc1 | 70* | -15 | u | -81 | -38 | 42*
Cc1cc(N2CCOCC2)ccc1/C=C1\NC(=O)N(CC(=O)Nc2ccc(F)cc2)C1=O | x | x | 33 | -32 | 4 | 14
N/C(Cc1ccc([N+](=O)[O-])cc1)=N\OC(=O)Cc1ccc(Cl)cc1 | x | x | -9 | 8 | -5 | -2
CCOC(=O)C1=C(C)Nc2ccc(C)cc2S1 | x | x | -8 | 9 | 4 | 12
NS(=O)(=O)c1ccc(CNC(=O)CSc2ccccc2)cc1 | -2 | -4 | 2 | 1 | -1 | -1
CC1=NNC(=O)C1C(c1cccc(O)c1)C(C#N)C#N (stereo unspecified) | 4 | -1 | 13 | -10 | -2 | 20
CC(=O)Nc1nnc(SCc2cccc(F)c2)s1 | 9 | 87* | 15 | -15 | -6 | 2
Cn1c(-c2ccc3ccccc3n2)nc2cnccc21 | 66* | -4 | x | -21 | -14 | -2
Cc1ccc(C2=NN(S(C)(=O)=O)C(c3cccs3)C2)cc1 (stereo unspecified) | x | -3 | u | -83 | -51 | x
O=C(Nc1ccc2nc3n(c(=O)c2c1)CCCCC3)c1cc([N+](=O)[O-])ccc1F | -23 | -39 | -66 | 67* | -5 | -3
O=C(Nc1nnc(Cc2ccccc2F)s1)c1ccccc1Cl | 2 | 9 | x | 6 | -8 | 1
Cc1ccc(-c2cc(C(=O)N3CCCc4ccccc43)no2)cc1 | 72* | 0 | u | -95 | -30 | 11
COc1ccc(N(C(=O)c2cccnc2)S(=O)(=O)c2ccc(Cl)cc2)cc1 | -8 | -5 | x | x | 5 | -4
Cc1ccc(NC(=O)c2cnn(C)c2)cc1[N+](=O)[O-] | x | x | -1 | -2 | -10 | -1
c1ccc(COc2ccc(-c3cc4nc(NCCOc5ccccc5)ccn4n3)cc2)cc1 | 5 | 6 | x | x | x | -3
CC(C)c1ccc(Nc2ncccc2C(=O)O)cc1 | 60* | 1 | 46 | -40 | -33 | 17
O=C(c1ccco1)N1CCN(c2ccc(N3CCCCC3)nn2)CC1 | u | 0 | 99* | -95 | -21 | 31*
O=C(Nc1cccc2cccnc12)c1ccc2c(c1)OCCO2 | 48* | 27 | 55 | -55 | -11 | 4
CCCOc1ncnc2c1[nH]c1ccc(OC)cc12 | x | x | x | -50 | -25 | 52*
CN(C)CCCNC(=O)c1c(N)[nH]c(C(=O)c2ccc(Br)cc2)c1-c1ccc(Br)cc1 | x | x | x | x | x | -6
O=C(CSc1nc(-c2ccc(F)cc2)cs1)N1CCOCC1 | 66* | 2 | 69 | -72 | -12 | x
